High-throughput results as filed in PubChem.
The list is not random: actives were taken first. Their share in the collection is about 11%.
G9a block = blocks human histone lysine methyltransferase G9a | Q96KQ7 | G9a H3K9 monomethylation, AlphaScreen, 2 h | Potency, µM (top dose mostly 102 µM), actives largely listed as inhibitors | actives 8.8% (n = 350,000); further: nearly all actives have a fitted effect of over 75% in size
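Methyltransferase reactions run at room temperature for 2 h (20 nM enzyme, 500 nM biotin-H3K9 peptide, 20 uM SAM) after a 15 min compound preincubation; product detected by AlphaScreen beads and anti-H3K9me1 antibody.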
HP1b binding inh = blocks HP1-beta chromodomain binding to methylated histone tails; actives 0.56% (n = 390,000); AlphaScreen HP1-beta / biotin-H3K9me3 peptide binding; Potency, µM (top dose mostly 114 µM), usual class: inhibitors; P83916; further: nearly all actives have a fitted effect of over 70% in size
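Compound inhibition of the preformed complex between 50 nM HP1-beta and 50 nM biotinylated H3K9me3 peptide was read by AlphaScreen. Buffer was PBS pH 7.4 with 0.01% Tween-20. Incubations ran 30 min at room temperature, with 10 ug/mL donor/acceptor beads.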
L3MBTL1 block = L3MBTL1 (human) inhibition; Potency, µM (highest dose often 57.1 µM), actives largely listed as inhibitors; AlphaScreen L3MBTL1–H3K9me1 peptide binding; Q9Y468; actives 0.66% (n = 230,000); further: nearly all actives have a fitted effect of over 60% in size
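First, the protein-peptide complex forms for 30 min at room temperature (L3MBTL1 50 nM, biotinylated H3K9me1 peptide 75 nM). Next, compounds are pin-transferred and incubated 30 min. Finally, AlphaScreen beads are added and read after 30 min.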
BAZ2B inh = blocks human BAZ2B; Potency, µM (series often up to 114 µM), usual class: inhibitors; AlphaScreen BAZ2B-H3K14Ac peptide displacement; actives 4.4% (n = 360,000); further: nearly all actives have a fitted effect of over 60% in size
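In this displacement format the biotinylated H3(5-23) peptide acetylated at Lys14 serves as ligand at 50 nM, with BAZ2B at 50 nM in PBS pH 7.4 containing 0.01% Tween-20. Donor and acceptor beads are 10 ug/mL final.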
JMJD2A Tudor inh = blocks the human JMJD2A Tudor domain | actives 4.4% (n = 390,000) | AlphaScreen JMJD2A-Tudor / H3K4me3 peptide binding | Potency, µM (top dose mostly 114 µM), usual class: inhibitors; further: nearly all actives have a fitted effect of over 50% in size
Hits are given with their value; ! = a repeat was not active; [ ] = remark or other dose. The call rests on the fitted dose curve; in most records, active means well fitted inhibition curve with a large enough effect; inconclusive means small, poorly fitted or top-dose-only effect; inactive means no such curve, though single readings can be large or run the other way.

`CN1CC(C(=O)O)Cc2c1ccc1ccccc21` (stereo unspecified) gave G9a block 20µM, HP1b binding inh inactive, L3MBTL1 block inactive, BAZ2B inh inactive and JMJD2A Tudor inh inactive.
`Cc1noc(C)c1C(=O)N1CCC2(CCCN(C(c3ccccc3)c3ccccc3)C2)CC1` gave G9a block inactive[12.7 µM].
For O=C1ON=C(c2ccc(Cl)cc2)/C1=C/c1ccc(O)cc1 the results were G9a block 50µM, HP1b binding inh inactive, BAZ2B inh inconclusive and JMJD2A Tudor inh inactive.
`COc1ccc(NC(=O)c2cc3nc(-c4ccc(Cl)c(Cl)c4)cc(C(F)(F)F)n3n2)c(OC)c1` gave G9a block inactive, HP1b binding inh inactive, BAZ2B inh inactive and JMJD2A Tudor inh inactive.
Cc1cccc(Nc2ncc3c(n2)CC(c2ccco2)CC3=O)c1 (stereo unspecified) was read as G9a block inactive[12.7 µM], HP1b binding inh inactive, L3MBTL1 block inactive, BAZ2B inh inactive and JMJD2A Tudor inh inactive.
Screening Cc1nnsc1C(=O)NNC(=O)c1ccc(C(F)(F)F)cc1 returned HP1b binding inh inactive, L3MBTL1 block inactive, BAZ2B inh inactive and JMJD2A Tudor inh inactive.
COCCCN1CN(S(=O)(=O)c2ccc(C)cc2C)c2nc3ccccc3nc21 was read as G9a block 32µM, HP1b binding inh inactive, BAZ2B inh inconclusive and JMJD2A Tudor inh inactive.
Screening CN(C)c1ccc(NC(=O)Cn2c(SCc3ccc(F)cc3)nc3cccnc32)cc1 returned G9a block inactive, HP1b binding inh inactive, BAZ2B inh inactive and JMJD2A Tudor inh inactive.
Screening Cc1ccc(-n2c(Cc3ccccc3)n[nH]c2=S)c(C)c1 returned G9a block inconclusive, HP1b binding inh inactive, L3MBTL1 block inactive[11.4 µM], BAZ2B inh inactive and JMJD2A Tudor inh 18µM.
`Cc1cc2c(cc1NC(=O)c1ccccc1C)n(C)c(=O)c(=O)n2C` gave G9a block inactive, HP1b binding inh inactive, BAZ2B inh inactive and JMJD2A Tudor inh inactive.
For Cc1ccc(/C([O-])=C(/C(=S)NCc2ccccc2)[n+]2cccc(CO)c2)cc1[N+](=O)[O-] the results were G9a block 28.2µM, HP1b binding inh inactive, L3MBTL1 block inactive, BAZ2B inh inconclusive and JMJD2A Tudor inh inconclusive.
`O=C1c2ccccc2C(=O)N1c1cccc(Cl)c1` gave JMJD2A Tudor inh inactive.
CCC(=O)N1CCc2cc(Br)cc(S(=O)(=O)CCC(=O)Nc3ccc(Cl)cc3)c21 was read as G9a block inactive, HP1b binding inh inactive, BAZ2B inh inactive and JMJD2A Tudor inh inactive.
For COc1ccc2oc(=O)c(/C(C)=N/Nc3ccccc3)cc2c1 the results were G9a block 13µM, HP1b binding inh inactive and JMJD2A Tudor inh inactive.
CCOCCCNC(=S)Nc1ccc(S(N)(=O)=O)cc1 was read as G9a block 28.2µM, HP1b binding inh inactive, L3MBTL1 block inactive, BAZ2B inh inactive and JMJD2A Tudor inh inactive.
COc1ccc(-c2cc(=O)oc3c(C)c(OCc4nn[nH]n4)ccc23)cc1 was read as G9a block inconclusive, HP1b binding inh inactive, L3MBTL1 block inactive, BAZ2B inh inactive and JMJD2A Tudor inh inactive.
COc1ccc(CC(=O)Nc2c(C(=O)Nc3ccc(F)cc3)oc3ccccc23)cc1OC was read as G9a block inactive, HP1b binding inh inactive, BAZ2B inh inactive and JMJD2A Tudor inh inactive.
Screening COC(=O)[C@H]1Cc2c([nH]c3ccccc23)[C@H](c2ccccc2)N1 returned G9a block inactive, HP1b binding inh inactive, BAZ2B inh inactive and JMJD2A Tudor inh inactive.
Screening COc1cccc(N(CC(=O)N2CCC(C)CC2)S(=O)(=O)c2ccc(C)cc2)c1 returned G9a block inactive, HP1b binding inh inactive, BAZ2B inh inactive and JMJD2A Tudor inh inactive.
`COc1ccc(C(=O)OC/C(O)=C(\C#N)c2nc3ccccc3[nH]2)cc1S(=O)(=O)N1CCOCC1` gave G9a block 79µM, HP1b binding inh inactive, L3MBTL1 block inactive, BAZ2B inh inactive and JMJD2A Tudor inh inactive.
`Cc1nn(C(C)C(=O)N2CCN(c3ccc(Cl)cc3)CC2)c(=O)c2cc3occc3n12` (stereo unspecified) gave G9a block inconclusive, HP1b binding inh inactive, BAZ2B inh inconclusive and JMJD2A Tudor inh inconclusive.
For CN(C)/C=N/C(=S)Nc1ccccc1Cl the results were G9a block inconclusive, HP1b binding inh inactive, L3MBTL1 block inactive, BAZ2B inh inactive and JMJD2A Tudor inh inactive.
Cc1ccc(NC(=O)CN2CCN(C)CC2)cc1S(=O)(=O)N1CCOCC1 was read as G9a block inconclusive, HP1b binding inh inactive, L3MBTL1 block inactive, BAZ2B inh inactive and JMJD2A Tudor inh inactive.
For O=C(CI)Nc1cccc2cccnc12 the results were HP1b binding inh inactive and JMJD2A Tudor inh 20µM.
O=C(Cn1cnc2onc(-c3ccc(F)cc3)c2c1=O)N1CCN(c2ccc(F)cc2)CC1 was read as G9a block inactive, HP1b binding inh inactive, BAZ2B inh inactive and JMJD2A Tudor inh inactive.
`CCC(C)CCCCC(=O)NC(CCN)C(=O)NC(C(=O)NC(CCN)C(=O)NC1CCNC(=O)C(C(C)O)NC(=O)C(CCN)NC(=O)C(CCN)NC(=O)C(CC(C)C)NC(=O)C(Cc2ccccc2)NC(=O)C(CCN)NC1=O)C(C)O` (stereo unspecified) gave G9a block inactive[2.33 µM].
Screening Cc1ccc(CC(=O)Nc2ccc(F)c([N+](=O)[O-])c2)cc1C returned G9a block inactive, HP1b binding inh inactive, L3MBTL1 block inactive, BAZ2B inh inconclusive and JMJD2A Tudor inh inactive.
CC(=O)c1ccc2c(c1)C1C=CCC1C(c1ccncc1)N2 (stereo unspecified) was read as G9a block inconclusive, HP1b binding inh inactive, L3MBTL1 block inactive, BAZ2B inh 50.1µM and JMJD2A Tudor inh inconclusive.
O=C(NCCCn1ccnc1)C(=O)NCC(c1ccco1)N1CCN(c2ccc(F)cc2)CC1 (stereo unspecified) was read as G9a block inconclusive, HP1b binding inh inactive and JMJD2A Tudor inh inactive[11.4 µM].
CCCN1CNc2c(c(=O)[nH]c(=S)n2CCc2ccc(OCC)c(OCC)c2)C1 was read as HP1b binding inh inactive and JMJD2A Tudor inh inactive.
Screening COCCNC(=O)CCCn1c(SCC(=O)Nc2cccc(C)c2)nc2c(sc3ccccc32)c1=O returned G9a block inactive, HP1b binding inh inactive, BAZ2B inh inconclusive and JMJD2A Tudor inh inactive.
For C=CCN(CC=C)CC(=O)Nc1ccc(S(N)(=O)=O)cc1 the results were G9a block 0.71µM, HP1b binding inh inactive, L3MBTL1 block inactive, BAZ2B inh inactive and JMJD2A Tudor inh inactive.
For O=C1ON=C(c2ccccc2)/C1=C\c1ccco1 the results were G9a block 32µM, HP1b binding inh inactive, L3MBTL1 block 22µM, BAZ2B inh inconclusive and JMJD2A Tudor inh inactive.
For O=C1C=CC2=C3c4cc(O)c(O)cc4CC3(O)COC2=C1O (stereo unspecified) the results were HP1b binding inh inconclusive and JMJD2A Tudor inh 3.16µM.
COc1cccc(C(=O)NCCS(=O)(=O)NCc2cccnc2)c1 was read as G9a block 50.1µM, HP1b binding inh inactive, L3MBTL1 block inactive, BAZ2B inh inactive and JMJD2A Tudor inh inactive.
